PINK1 expr mod – changes PINK1 expression; hit rate 0.2% among 410,000; PINK1 immunofluorescence, high-content cytometry, 24 h; AID 624263; Potency, µM (top dose mostly 76.6 µM), inactives show top-dose activation (PINK1 increase), hits mostly activators; active = well fitted activation curve with a large enough effect; inconclusive = small, poorly fitted or top-dose-only effect; cell line not stated here; note: % of control where 0% means no effect; nearly all actives have a fitted effect of over 65% in size
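Fluorescence from anti-PINK1 antibody, together with nuclear and cell stains, was scanned on a laser-scanning cytometer. Before staining, stable-line cells were incubated 24 hours with compounds at 5 concentrations; primary antibody 12 h at 10 degrees C.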
MCF10A rereplic – induces DNA re-replication in MCF 10a normal breast cells; MCF 10A DNA re-replication, Hoechst nuclear intensity, 48 h; Potency, µM (series often up to 46.1 µM), inactives show at the top dose activity, positive = re-replication, usual class: activators; hit rate 2.9% among 350,000; note: % of control where 0% means no effect; nearly all actives have a fitted effect of over 50% in size
KB-V1 cytotox – kills drug-selected multidrug resistant KB-V1 cells. KB-V1 MDR cells viability, CellTiter-Glo, 72 h. Potency, µM (highest dose often 46.1 µM), most hits filed as cytotoxic. hit rate 3.4% among 400,000; note: % is set by controls: 0 for no effect and ±100 for the full control effect; nearly all actives have a fitted effect of over 60% in size
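Readout: CellTiter-Glo luminescence, 10 min after addition. Cells: KB-V1 MDR subline, 72 h at 37 degrees C with compound. Analysis: corrected, normalized data fitted to concentration-effect curves.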
KB-3-1 cytotox – KB-3-1 parental cell cytotoxicity; KB-3-1 viability, CellTiter-Glo ATP luminescence, 72 h; Potency, µM (doses to about 46.1 µM), most hits filed as cytotoxic; hit rate 1.4% among 400,000; AID 1347075; note: % is set by controls: 0 for no effect and ±100 for the full control effect; nearly all actives have a fitted effect of over 60% in size
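Luminescent ATP read-out (CellTiter-Glo) measures survival of drug-naive KB-3-1 cells after 72 h compound exposure at 37 °C. Titration series was screened from lowest to highest concentration, with DMSO vehicle plates as background controls.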
SW480 rerep – DNA re-replication induction in SW480 cells | SW480 DNA re-replication, Hoechst DNA content imaging, 48 h | Potency, µM (highest dose often 46.1 µM), without a hit: at the top dose re-replication activation, most hits filed as activators | hit rate 1.8% among 340,000 | AID 624297; note: % of control where 0% means no effect; nearly all actives have a fitted effect of over 55% in size
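Readout is total intensity of Hoechst-stained nuclei, excited at 405 nm and collected at 500-530 nm. Compound treatment lasted 48 hr at 37 C in 5% CO2 before staining.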
Starred values were filed as active, the others as inactive; i = inactive; ? = inconclusive; . = not tested or not shown; ! = a repeat was not active; [ ] = remark or other dose. Sampled rows, rich in hits. Any-hit rate of the full collection: about 6.7%. Unless noted, calls come from the whole dose curve; as a rule, active = well fitted curve in the direction sought with a large enough effect; inconclusive = small, poorly fitted or top-dose-only effect, or another doubt; inactive = no such curve, though single readings can be large; an effect the other way counts as inactive or inconclusive. Potency is the fitted concentration of half-maximal effect.

SMILES	PINK1 expr mod	MCF10A rereplic	KB-V1 cytotox	KB-3-1 cytotox	SW480 rerep
CCCCCn1c(CN2CCCCC2CC)nc2c1c(=O)n(C)c(=O)n2C (stereo not drawn)	0.0%	0.7%	i	i	-8.0%
Nc1ncnc2c1ncn2[C@@H]1O[C@H](C(=O)N2CCN(Cc3ccccn3)CC2)[C@@H](O)[C@H]1O	4.0%	.	i	i	.
COc1ccc(-c2ccc(CCC(=O)O)n2-c2ccccc2OC)cc1	13.8%	14.6µM*	?	?	18.4µM*
CN(C)c1ncnc2c1C(c1ccccc1)C(C)(C)O2 (stereo not drawn)	-5.6%	3.4%	18.4µM*	i	-0.7%
COc1ccc(-n2c(-c3ccc(Cl)cc3)c[n+]3c2CCc2ccccc2-3)cc1	31.6µM*	10.3%	i	?	29.8%
COc1cc(NC(=O)CN2C(=O)CN(C)C(=O)c3ccccc32)cc(OC)c1OC	0.8%	.	i	i	.
COc1ccc(-c2cc(C(F)F)n3ncc(C(=O)N4CCSCC4)c3n2)cc1	-1.4%	?	i	i	5.17µM*
Cc1ccccc1N(CC(=O)NCCSC1CCCCC1)S(=O)(=O)c1ccccc1	-0.1%	20.1%	10.3µM*	?	-2.0%
COc1cc(OC)c2c(c1)O/C(=C\c1ccccc1)C2=O	1.6%	?	i	i	?
CCOC(=O)N1CCc2c(sc(NCc3cc(OC)ccc3OC)c2C(=O)Nc2cc(OC)ccc2OC)C1	-0.2%	.	i	i	.
CCN(CC)c1ccc2cc(C(=O)NNC(=O)c3ccc(S(=O)(=O)N4CCCCC4)cc3)c(=O)oc2c1	4.5%	?	2.59µM*	i	2.91µM*
COc1ccc(COCC(O)CN2CCN(S(=O)(=O)c3c(F)cccc3F)CC2)cc1OC (stereo not drawn)	0.0%	10.4%	13µM*	i	?
Cc1cc(N2CCOCC2)nc2ccc(NC(=S)NC(C)C)cc12	0.1%	23.1µM*	i	i	-11.0%
Cc1ccc(-n2c(C)cc(C(=O)CSc3n[nH]c(N)n3)c2C)cc1	3.8%[38.3 µM]	13.3%	i	20.6µM*	-23.0%
Nc1nc(=S)[nH]c(N)c1N	-0.7%	.	i	i	.
CC(C)N(C(=O)CSc1nnc(Cn2nnc3ccccc32)n1C)C(C)C	-0.6%	-0.9%	i	i	1.3%
CCOc1ccc(NC(=O)N2CC=C(c3c[nH]c4ccccc34)CC2)cc1	9.7%	.	?	23.1µM*	.
CC(C)c1ccc(C2Sc3ccccc3NC3=C2C(=O)c2ccccc23)cc1 (stereo not drawn)	21.2%	.	.	.	.
COc1cccc(C2c3c(oc4cc(C)cc(C)c4c3=O)C(=O)N2CCc2ccc(OC)c(OC)c2)c1 (stereo not drawn)	2.7%	.	i	i	.
COC(=O)C[C@@H]1CC[C@H](NC(=O)c2ccc3c(c2)OCO3)[C@@H](CO)O1	.	.	i	i	.
COc1cccc(N=c2oc3ccc(OC)cc3cc2-c2nc3ccccc3[nH]2)c1	1.9%	?	i	i	?
COc1ccc(NC(=O)N2CCCc3ccccc32)cc1	-0.2%	3.8%	i	i	-0.6%
O=C1c2ccccc2C(=O)N1CC(=O)N1c2ccccc2Sc2ccc(C(F)(F)F)cc21	-0.9%	13.9%	18.4µM*	i	0.0%
O=C(NCC(c1ccco1)N1CCc2ccccc21)C(=O)Nc1ccccc1F (stereo not drawn)	?	?	16.4µM*	14.6µM*	?
CCCC(=O)NC(c1ccc(OC)cc1)c1ccc2cccnc2c1O (stereo not drawn)	0.1%	?	7.31µM*	?	-5.9%
SMILES	PINK1 expr mod	MCF10A rereplic	KB-V1 cytotox	KB-3-1 cytotox	SW480 rerep
N#Cc1ccccc1S(=O)(=O)N1CCN(Cc2cc3c(cc2Br)OCCO3)CC1	-0.1%	.	?	i	.
O=c1[nH]c2cc([N+](=O)[O-])c([N+](=O)[O-])cc2[nH]c1=O	1.6%	0.0%	i	i	6.51µM*
COc1ccc(CCNC(=O)c2cccc(C(=O)NCCc3ccc(OC)cc3)n2)cc1	0.6%	13.1%	18.4µM*	i	-3.4%
CN=C1S/C(=C\c2cc(C)n(-c3ccccc3F)c2C)C(=O)N1C	13.4%[38.3 µM]	20.6µM*	i	i	3.8%
CCOC(=O)C1CC(c2ccccc2)=NN1c1ccccc1 (stereo not drawn)	4.2%	.	i	i	.
O=C(CCl)N(c1ccccc1)c1ccccc1	-1.7%	?	?	?	21.9%
Cc1c(CCNC=O)cc(C)c2c3c(oc12)CCCC3	1.7%	17.3%	i	i	5.5%
CC(C)c1ccc(NC(=O)CSc2nnc(-c3ccccc3)n2C)cc1	1.9%	.	i	i	.
CCCN(CCC)C(=O)Cn1c(=O)n(-c2cccc(C(F)(F)F)c2)c(=O)c2c(C)c(C)sc21	1.7%	.	i	i	.
O=C(NC1CCCCC1)NC1C2CC3CC(C2)CC1C3 (stereo not drawn)	26.2%	-46.3%	i	i	-6.0%
CCOC(=O)C(CC)/C(C)=N\NC(=O)c1ccccc1O (stereo not drawn)	22.3%	?	2.06µM*	?	?
Cn1cc(Br)c(C(=O)Nc2sc3c(c2C#N)CCC3)n1	5.0%	7.3%	i	i	0.9%
COc1ccccc1Nc1nc(N)nc(CN2CCN(Cc3ccc4c(c3)OCO4)CC2)n1	0.5%	?	i	i	-48.6%
Cc1cccc(C)c1NC(=O)C(c1ccnc2ccccc12)N1CCN(C)CC1 (stereo not drawn)	.	.	i	i	.
CCc1ccc(NCc2cc3c(C)nn(-c4ccccc4)c3[nH]c2=O)cc1	.	?	18.4µM*	i	?
CCCC(=O)N1CCN(c2ccc(NC(=O)c3cc4ccccc4o3)cc2Cl)CC1	4.8%	6.51µM*	?	?	1.8%
COc1ccccc1N=Cc1c(C)c(C#N)c2[nH]c3ccccc3n2c1=O	7.6%	?	i	i	-2.0%
Cc1nc(Nc2ccc(Cl)cc2Cl)sc1C(=O)Nc1ccccc1	?	-6.4%	?	i	2.9%
Cc1ccc(C(=O)NCC(=O)N(C)Cc2ccc(Cl)cc2Cl)s1	0.6%	4.4%	16.4µM*	i	-8.4%
Cc1noc(C)c1COc1ccccc1C(=O)N(C)Cc1ccc(C(C)(C)C)cc1	2.4%	12.1%	?	i	-5.1%
CCc1nc2c(OCCOc3ccc(F)cc3)cccn2c1N(C)C(=O)C(C)C	0.6%	.	i	i	.
O=C(CN1C(=O)C2CC=CCC2C1=O)OCC(=O)c1ccc(Cl)c([N+](=O)[O-])c1 (stereo not drawn)	-0.3%	23.1µM*	?	i	?
O=C(O)CCC(=O)OCCN(Cc1ccc(Oc2ccc([N+](=O)[O-])cc2)cc1)C(=O)C(Cl)Cl	-4.9%	7.6%	23.1µM*	i	-0.9%
CC1(C)C(=S)N(Cc2ccccc2)c2ccccc21	13.0%	0.8%	?	i	1.7%
O=C(Cc1ccc(Cl)cc1)Nc1cccc(-c2nnc(-c3ccco3)o2)c1	?	14.4%	0.581µM*	?	-4.3%

Compound activity deposited in PubChem BioAssay by National Center for Advancing Translational Sciences (NCATS).
